HT1080 IDH1KD tx: toxicity to HT-1080 IDH1 knockdown cells (counter line) | 360,000 tested, 2% active | AID 686971 | HT-1080 IDH1 knockdown viability, ATP luminescence, 48 h | Potency, µM (titrated, usually from 46.1 µM), for inactives: top-dose activity, negative = toxicity, most hits filed as cytotoxic;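 note: potency is the fitted concentration of half-maximal effect; 0% = DMSO wells and -100% = cell-free medium wells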
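Knockdown cells (IDH1KD HT-1080) received compounds 2 h after plating at 750 cells/well and were kept 48 h at 37 °C in 5% FBS RPMI. A CellTiter-Glo luminescence read gave % activity for curve fitting.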
IL1B secr inh: inhibitors of inflammasome signaling (IL-1 beta secretion). 360,000 tested, 4.7% active. activity change, % at 57.5 µM. AID 743279. THP-1 LPS/ATP IL-1B secretion, AlphaLISA, 16 h; stronger effect = lower value; in the data active = activity change below about -50%; inconclusive = mostly about -30% to -49%
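Secreted IL-1B measured by AlphaLISA bead assay after 16 h compound exposure of THP-1 cells; compounds (final up to 57.5 uM) added 1 h before LPS (250 ng/mL) and ATP (1.25 mM) stimulation; lower signal means less secretion.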
HT1080NT lethal: kills 2HG-producing HT-1080-NT fibrosarcoma cells. AID 686970. 360,000 tested, 1.6% active. HT-1080-NT fibrosarcoma viability, CellTiter-Glo ATP luminescence, 48 h. Potency, µM (top dose mostly 46.1 µM), inactives show at the top dose activity, negative = less viability, hits mostly cytotoxic;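 note: NT is the 2HG producing partner of a matched IDH1 knockdown line; potency is the fitted concentration of half-maximal effect; 0% = DMSO-treated cells and -100% = media-only wells without cells; nearly all actives have a fitted effect of over 55% in size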
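HT-1080-NT fibrosarcoma cells (2HG-overproducing), 750 cells/well in RPMI with 5% FBS, dosed after 2 h and incubated 48 h at 37C. CellTiter-Glo luminescence normalized to DMSO and no-cell wells; concentration-response curves fitted and classed.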
TDP1 cell noCPT: qHTS for Inhibitors of human tyrosyl-DNA phosphodiesterase 1 (TDP1): qHTS in cells in absence of CPT; DT40 Tdp1-/- hTDP1 cells, no CPT, ATP luminescence, 48 h; Potency, µM (series often up to 46.2 µM), for inactives: at the highest dose activity change, negative = growth inhibition, most hits filed as inhibitors; 420,000 tested, 15% active; note: potency is the fitted concentration of half-maximal effect; nearly all actives have a fitted effect of over 55% in size
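Compound effects on proliferation are scored in DT40 Tdp1-/-;hTDP1 cells in the absence of CPT. ATP levels (CellTiter-Glo luminescence) are recorded after a ≥48 hr, 37 °C incubation.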
TDP1 cell CPT: growth inhibition of DT40 Tdp1-/-;hTDP1 cells with camptothecin (screen for TDP1 inhibitors) | AID 686979 | 420,000 tested, 12% active | Potency, µM (doses to about 46.2 µM), inactives show top-dose activity change, negative = growth inhibition, most hits filed as inhibitors | chicken DT40 Tdp1-/-;hTDP1 cells + 20 nM CPT, ATP luminescence, 48 h; note: potency is the fitted concentration of half-maximal effect; nearly all actives have a fitted effect of over 55% in size
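Chicken DT40 Tdp1-/- cells complemented with human TDP1, 400 cells/well, exposed to compounds plus 20 nM camptothecin for at least 48 h at 37 C; viability read as ATP content by CellTiter-Glo luminescence.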
Starred values were filed as active, the others as inactive; ? = inconclusive; / = no result given; ! = not active in a repeat. An excerpt weighted towards active compounds, which were near 19% of everything screened. Unless noted, calls come from the whole dose curve; as a rule, active = well fitted curve in the direction sought with a large enough effect; inconclusive = small, poorly fitted or top-dose-only effect, or another doubt; inactive = no such curve, though single readings can be large; an effect the other way counts as inactive or inconclusive. Unless noted, % is set by controls: 0 for no effect and ±100 for the full control effect.

SMILES	HT1080 IDH1KD tx	IL1B secr inh	HT1080NT lethal	TDP1 cell noCPT	TDP1 cell CPT
O=C(CSc1nnc(CNC(=O)c2cccs2)o1)Nc1ccc(Br)cc1	-17.3%	40.9	-27.2%	13.1%	3.8%
O=C(N/N=C/c1cn(-c2ccccc2)nc1-c1cccs1)c1ccc(Cl)cc1	-17.3%	-29.3	-9.5%	?	?
CCNc1nc(NCC)n2c(SC(C)C(=O)c3ccc(C)cc3)nnc2n1 (configuration not stated)	0.7%	1.2	4.5%	13µM*	?
COCCNC(=S)N1CCC2CC1c1cc(-c3ccc4c(c3)OCO4)ccc12 (configuration not stated)	?	68.2	?	?	16.4µM*
COC(=O)[C@@]12CCCCN1[C@H](c1ccc(-c3ccc(Cl)c(Cl)c3)cc1)[C@H]1C(=O)N(C)C(=O)[C@H]12	11.0%	0.0	-2.9%	16.4µM*	11.6µM*
COc1ccccc1NC(=S)N(CCCN1CCOCC1)Cc1cn(C)c2ccccc12	1.7%	-7.7	1.0%	16.4µM*	14.6µM*
CCc1c(C)nc(N2CCN(c3ccccc3F)CC2)[nH]c1=O	15.7%	-2.6	13.3%	23.1µM*	?
COc1ccc(S(=O)(=O)c2cnc3ccccc3n2)cc1	?	-57.6*	?	?	?
Cc1ccc2c(c1)C(C)(c1ccccc1)CC(C)(C)N2C(=O)c1ccc(F)cc1 (configuration not stated)	/	/	/	13µM*	?
CCN(CC)S(=O)(=O)c1ccc(Oc2ccccc2)cc1	-23.0%	-8.2	0.0%	3.3%	-18.1%
O=C1CN(S(=O)(=O)c2cccc(Cl)c2Cl)c2ccccc2N1	1.1%	-2.2	16.1%	-12.5%	-13.3%
O=C(c1ccc(S(=O)(=O)N2CCOCC2)cc1)N1CCc2ccccc21	4.3%	-0.5	8.4%	?	-14.2%
NC(=O)c1ccc(NC(=O)COC(=O)CCN2C(=O)c3ccccc3C2=O)cc1	10.3%	4.1	6.5%	-1.4%	-21.7%
Cn1c(=O)[nH]c2cc(-c3noc(-c4ccc(C#N)cc4)n3)ccc21	/	/	/	-0.8%	-3.1%
C#Cc1ccc(CN2CCC(Oc3ccc(C(=O)NCc4ccccn4)cc3)CC2)cc1	3.2%	-6.1	0.0%	-28.1%	-21.5%
O=C1NC(=O)c2cc(Nc3ccccc3)c(Nc3ccccc3)cc21	-19.3%	/	-3.9%	12.6µM*	?
CCOc1ccccc1NC(=O)c1sc2nc(-c3ccc(OC)cc3)ccc2c1N	/	/	/	13µM*	20.6µM*
COc1ccc(Nc2nnc(-c3ccccc3)c3ccccc23)cc1C(=O)N1CCCCC1	-19.0%	-14.3	-5.1%	-22.4%	-26.2%
CNC[C@H]1Oc2ccc(NC(=O)Cc3cn(C)c4ccccc34)cc2CC(=O)N([C@@H](C)CO)C[C@H]1C	-2.3%	-23.6	-14.7%	0.7%	-15.9%
CCS(=O)(=O)Nc1ccc(C(=O)CC2(O)C(=O)Nc3ccc(Br)cc32)cc1 (configuration not stated)	-2.6%	31.9	0.5%	6.51µM*	20.6µM*
CCCc1cc(C(=O)N2CCC(n3nccc3NC(=O)c3ccc(OC)cc3)CC2)no1	-5.9%	-3.9	1.1%	3.0%	-2.6%
COc1ccc2c(c1)c1c(c(=O)n(Cc3ccccc3)c(=O)n1CC(=O)Nc1c(C)cccc1C)n2C	/	/	/	-0.6%	0.5%
CCCCOC(=O)CSC1=C(C#N)C(c2cccnc2)C(C(=O)OCC)=C(c2ccccc2)N1 (configuration not stated)	-4.9%	-27.1	-3.2%	?	?
Cc1ccc(NC(=O)c2oc3ccc(S(=O)(=O)N(C)C4CCCCC4)cc3c2C)c(C)c1	/	/	/	14.6µM*	?
CN(C)c1ccc(NC(=O)c2sc(SCC(=O)Nc3ccc(Br)cc3)nc2N)cc1	10.3%	-5.2	2.4%	7.0%	-9.6%
SMILES	HT1080 IDH1KD tx	IL1B secr inh	HT1080NT lethal	TDP1 cell noCPT	TDP1 cell CPT
Cc1nc(-c2ccccc2)sc1-c1nc(-c2ccncc2)ncc1S(=O)(=O)c1ccccc1	5.9%	-53.6*	14.9%	?	?
CN(C)S(=O)(=O)c1cccc(NC(=O)CSc2nc3ccccc3[nH]2)c1	?	-61.0*	-16.2%	?	?
CCN(CC)c1ccc(NC(=O)CN2CCN(c3ccccc3OC)CC2)cc1	/	/	/	16.4µM*	20.6µM*
COc1cccc(C(=O)Nc2nc(-c3ccc(S(=O)(=O)N4CCOCC4)cc3)cs2)c1	-12.2%	?	-14.1%	11.6µM*	20.6µM*
Cc1cccc(NC(=O)NCC2CCN(c3ccc(S(=O)(=O)N4CCOCC4)cc3)CC2)c1	-11.2%	-11.8	-10.9%	?	?
COc1ccccc1/C=C\C(=O)O	/	/	/	-5.3%	-7.4%
COc1ccc(/C=N/n2c(SC)nnc2-c2ccccc2)c(OC)c1OC	?	-8.7	-16.4%	2.06µM*	3.26µM*
Cc1c(CC(=O)N2CCC(C(N)=O)CC2)c(=O)oc2cc3c(cc12)CCC1(CCCCC1)O3	-0.8%	-4.6	1.1%	?	?
O=C(NCCO)c1cc2c([nH]c3ccccc32)c(-c2ccc(F)cc2)n1	-11.5%	-93.4*	-16.6%	16.4µM*	?
COc1cc(=O)oc(-c2ccccc2)c1C(C)=O	3.6%	-10.8	0.0%	-2.1%	19.2%
O=C(Nc1ccc2oc(-c3cccnc3)nc2c1)c1ccc(Br)o1	12.5%	-17.6	15.6%	?	?
COc1ccc(-c2nonc2NC(=O)c2oc3ccccc3c2C)cc1OC	-9.5%	0.0	-7.0%	-16.4%	-24.6%
CC(C)C[C@H]1CN(CCCC[C@H]2CNC(=O)C(=O)N2CC2CCCCC2)C(=O)C(=O)N1CCc1ccc(O)cc1	8.1%	-0.6	18.6%	-22.2%	-0.2%
O=C(NCC1CCCO1)c1cc2c([nH]c3ccccc32)c(-c2cccc(Br)c2)n1 (configuration not stated)	-13.2%	?	-14.0%	2.91µM*	2.59µM*
Cc1c(C(=O)N/N=C/c2ccc(Cl)cc2)[nH]c2ccc(Cl)cc12	3.26µM*	55.6	5.8µM*	0.92µM*	0.82µM*
Cc1sc(NC(=O)c2cc(-c3ccc(Cl)cc3)nc3ccccc23)c(C(N)=O)c1C	-11.7%	7.1	-12.9%	10.3µM*	8.2µM*
O=C(NCCC1CCCCN1S(=O)(=O)c1cccs1)C(=O)Nc1ccccc1F (configuration not stated)	6.5%	4.0	5.0%	23.1µM*	?
C/C(=N\NC(=O)C(O)(c1ccccc1)c1ccccc1)c1ccc(C)o1	-17.1%	7.4	-17.9%	18.4µM*	?
CCOc1ccc(NC(=O)CSc2nc3c(oc4ccccc43)c(=O)n2-c2ccccc2C)cc1	/	/	/	23.1µM*	?
CC(=O)c1c(C)oc2ccc(NS(=O)(=O)c3ccc(C)cc3)cc12	-9.0%	37.5	-9.8%	8.2µM*	?
COc1ccc(NC(=O)Nc2nnc(C(C)C)s2)cc1	-12.0%	-20.5	-2.8%	?	-19.9%
